Data: PubChem BioAssay (EPA / NIEHS)
Active and inactive are the calls of the source. How the source made its calls: active means hit-call score of the fitted dose curve at least 0.9, where 1 is the maximum; inactive means score below 0.9.

Columns and labels:
Conditions in all cases: primary human HUVEC with PBMC; actives raise or lower the signal
[1] = read-out: Monocyte Chemoattractant Protein-1 (MCP1), CCL2 (gene 6347); test: BSK_LPS_MCP1: BioMAP Diversity Plus: LPS Assay for Monocyte Chemoattractant Protein-1 (MCP1) Biomarker Activity (AID 2283081);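 on AC50: secreted MCP-1 protein quantified by ELISA in culture supernatant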
Procedure, shortened: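 LPS-stimulated HUVEC/PBMC co-culture; chemical, 24 h; MCP-1 by ELISA; bidirectional fit vs DMSO; cytotoxicity via SRB (0.1% stain, 10% TCA fix, 560 nm) in parallel wells.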

[2] = BSK_LPS_PGE2: BioMAP Diversity Plus: LPS Assay for Prostaglandin E2 (PGE2) Biomarker Activity (AID 2283082);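 on AC50: secreted prostaglandin E2 measured by ELISA in LPS-stimulated co-culture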
Procedure, shortened: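 HUVEC plus PBMC co-culture stimulated with LPS; secreted PGE2 quantified by ELISA 24 h after chemical dosing. Activity fitted bidirectionally against DMSO as negative control and baseline; parallel SRB total-protein staining served as cytotoxicity check.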

[3] = read-out: Tissue Factor, F3 (gene 2152); test: BSK_LPS_TissueFactor: BioMAP Diversity Plus: LPS Assay for Tissue Factor Biomarker Activity (AID 2283084)
Procedure, shortened: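 In this co-culture system of umbilical vein endothelium with PBMC, stimulated with LPS, cell-surface CD142 is detected by ELISA at 24 h. Endpoint values derive from bidirectional fitting, DMSO serving as baseline.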

[4] = read-out: Tumor necrosis factor (Homo sapiens) (UniProt P01375); test: BSK_LPS_TNFa: BioMAP Diversity Plus: LPS Assay for Tumour Necrosis Factor alpha (TNFa) Biomarker Activity (AID 2283085)
Procedure, shortened: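 Human umbilical vein endothelial cells co-cultured with PBMC were exposed to test chemical and TNFa measured by ELISA 24 h after dosing. Bidirectional curve fitting was done relative to DMSO as negative control and baseline.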

[5] = read-out: Vascular cell adhesion molecule 1 (VCAM1), VCAM1 (gene 7412); test: BSK_LPS_VCAM1: BioMAP Diversity Plus: LPS Assay for Vascular cell adhesion molecule 1 (VCAM1) Biomarker Activity (AID 2283086)
Procedure, shortened: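 Human umbilical vein endothelial cells co-cultured with peripheral blood mononuclear cells under LPS stimulation were exposed to test chemical for 24 h. VCAM-1 levels were then measured by ELISA, with bidirectional curve fitting relative to DMSO as negative control and baseline.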

CD38, CD38 (gene 952) = test: BSK_SAg_CD38: BioMAP Diversity Plus: SAg Assay for CD38 Biomarker Activity (AID 2283087)
Procedure, shortened: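 Fluorescence ELISA of cell-surface CD38 served as the read-out, with either increase or decrease fitted against DMSO controls. Cells were a human umbilical vein endothelium plus PBMC co-culture under SEB/TSST-1 stimulation, measured 24 h after dosing.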

CD40, CD40 (gene 958) = test: BSK_SAg_CD40: BioMAP Diversity Plus: SAg Assay for CD40 Biomarker Activity (AID 2283088)
Procedure, shortened: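 Fluorescence ELISA read-out of CD40 from umbilical vein endothelium plus peripheral blood mononuclear cells, sampled 24 h after dosing. Values come from bidirectional curve fitting with DMSO as baseline.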

CD69, CD69 (gene 969) = test: BSK_SAg_CD69: BioMAP Diversity Plus: SAg Assay for CD69 Biomarker Activity (AID 2283089);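 on AC50: cell surface CD69 protein quantified by ELISA with fluorescence detection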
Procedure, shortened: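 Primary human vascular co-culture (umbilical vein endothelium with peripheral blood mononuclear cells) exposed to test chemical for 24 h. CD69 levels quantified by fluorescence ELISA; DMSO served as negative control for bidirectional fitting.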

[6] = read-out: Monocyte Chemoattractant Protein-1 (MCP1), CCL2 (gene 6347); test: BSK_SAg_MCP1: BioMAP Diversity Plus: SAg Assay for Monocyte Chemoattractant Protein-1 (MCP1) Biomarker Activity (AID 2283090)
Procedure, shortened: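 MCP-1 levels in the endothelial–PBMC SAg co-culture were quantified by ELISA at 24 h post-dosing; both increases and decreases versus DMSO scored. Cytotoxicity monitored by SRB total protein in parallel cultures.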

Measured: AC50

Tumor necrosis factor (Homo sapiens), sequence (P01375 whole entry, looked up): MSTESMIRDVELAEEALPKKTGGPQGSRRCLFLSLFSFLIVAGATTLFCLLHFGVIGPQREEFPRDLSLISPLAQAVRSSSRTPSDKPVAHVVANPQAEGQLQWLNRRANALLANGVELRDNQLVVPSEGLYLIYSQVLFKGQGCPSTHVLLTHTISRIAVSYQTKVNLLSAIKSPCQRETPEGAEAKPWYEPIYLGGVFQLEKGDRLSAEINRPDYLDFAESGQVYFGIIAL

COCC(=O)N(c1c(C)cccc1C)C(C)C(=O)OC (stereo unspecified)
inactive: all assays above

CC(C)(C)C(=O)C(Oc1ccc(Cl)cc1)n1cncn1 (stereo unspecified)
inactive: all assays above

CCN(CC)c1nc(C)cc(OP(=S)(OC)OC)n1
inactive: [1] | [2] | [3] | [6]
active: [4] 6.51 µM | [5] 20 µM | CD38, CD38 (gene 952) 20 µM | CD40, CD40 (gene 958) 20 µM | CD69, CD69 (gene 969) 3.97 µM

CC(C)C1(C)N=C(c2ncccc2C(=O)O)NC1=O (stereo unspecified)
inactive: all assays above

Nc1cnn(-c2ccccc2)c(=O)c1Cl
inactive: all assays above

Cc1ccc(N=CN(C)C=Nc2ccc(C)cc2C)c(C)c1
active: [1] 31.7 µM | [2] 11.6 µM | [3] 32.6 µM | [4] 33.6 µM | [5] 26.6 µM | CD38, CD38 (gene 952) 29.1 µM | CD40, CD40 (gene 958) 31.9 µM | CD69, CD69 (gene 969) 31.5 µM | [6] 30.9 µM

CCN(CC)C(=O)C(C)Oc1cccc2ccccc12 (stereo unspecified)
inactive: all assays above

O=C(Nc1ccccc1-c1ccc(Cl)cc1)c1cccnc1Cl
inactive: all assays above

Clc1nc(Cl)nc(Nc2ccccc2Cl)n1
inactive: all assays above

CCNC(=O)NC(=O)C(C#N)=NOC
inactive: all assays above

CCNP(=S)(OC)O/C(C)=C/C(=O)OC(C)C (stereo unspecified)
inactive: all assays above

C=C(C)CN(CC)c1c([N+](=O)[O-])cc(C(F)(F)F)cc1[N+](=O)[O-]
active: [4] 5.11 µM | [5] 20 µM | CD38, CD38 (gene 952) 33.7 µM
inactive: all other assays above

CSC(=O)c1c(C(F)F)nc(C(F)(F)F)c(C(=O)SC)c1CC(C)C
active: CD38, CD38 (gene 952) 20.8 µM | CD40, CD40 (gene 958) 34 µM | [6] 13.9 µM
inactive: all other assays above

Nc1c(Cl)c(Cl)nc(C(=O)O)c1Cl
inactive: all assays above

COC(=O)N(C(=O)N1CO[C@@]2(C(=O)OC)Cc3cc(Cl)ccc3C2=N1)c1ccc(OC(F)(F)F)cc1
active: CD38, CD38 (gene 952) 5.95 µM | CD40, CD40 (gene 958) 5.46 µM | CD69, CD69 (gene 969) 6.93 µM | [6] 5.47 µM
inactive: all other assays above

Cc1cnc(C2=NC(C)(C(C)C)C(=O)N2)c(C(=O)O)c1 (stereo unspecified)
inactive: all assays above

CCCCOCN(C(=O)CCl)c1c(CC)cccc1CC
active: [1] 31.8 µM | [3] 30.2 µM | [4] 35.1 µM | [5] 28.2 µM | CD38, CD38 (gene 952) 29.4 µM | CD40, CD40 (gene 958) 30.8 µM | CD69, CD69 (gene 969) 18.3 µM | [6] 28.5 µM
inactive: [2]

Nc1c(Cl)c(F)nc(OCC(=O)O)c1Cl
active: [3] 5.36 µM
inactive: all other assays above

CC(C)N1C(=O)c2ccccc2NS1(=O)=O
inactive: all assays above
